# BioA inh: BioA (M. tuberculosis) enzyme inhibition | AID 602481 | purified M. tuberculosis BioA enzyme, plate reader | inhibition, % at 9.99 µM | actives 0.096% (n = 360,000); in the data active = inhibition above about 40%
# FBA Mtb inh: Mtb fructose-bisphosphate aldolase inhibition | purified M. tuberculosis FBA, fluorescence read-out | inhibition, % at 1 µM | actives 2.3% (n = 360,000) | AID 588726; in the data active = inhibition above about 27%
# Target sequence (P9WQA3 whole entry, looked up): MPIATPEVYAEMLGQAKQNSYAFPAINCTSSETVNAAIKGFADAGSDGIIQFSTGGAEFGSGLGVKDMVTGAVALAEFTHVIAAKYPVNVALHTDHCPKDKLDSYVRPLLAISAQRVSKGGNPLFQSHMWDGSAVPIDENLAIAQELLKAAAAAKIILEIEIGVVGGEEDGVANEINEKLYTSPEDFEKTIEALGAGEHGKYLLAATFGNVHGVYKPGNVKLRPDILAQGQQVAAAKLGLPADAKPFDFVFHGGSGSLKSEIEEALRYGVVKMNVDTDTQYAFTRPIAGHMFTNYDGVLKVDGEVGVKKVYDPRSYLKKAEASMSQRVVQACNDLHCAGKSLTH
# FadD28 binding: inhibitors of Mycobacterium tuberculosis FadD28 bisubstrate binding. FadD28 bisubstrate probe binding, fluorescence polarization. inhibition, % at 12.5 µM. actives 0.22% (n = 360,000). AID 588549; in the data active = inhibition above about 8.5%, passing the limit was not always enough
# GDH-TPI counter: counter-screen for M. tuberculosis FBA inhibitors: GDH-TPI coupled enzymes | GDH-TPI coupled enzyme counterscreen, NADH absorbance | inhibition, % at 4.8 µM | actives 1.2% (n = 360,000); in the data active = inhibition above about 30%
# Rv3671c inh: Rv3671c (M. tuberculosis) protease inhibition; P9WHR9; inhibition, % at 5.96 µM; actives 0.048% (n = 320,000); AID 2606; in the data active = inhibition above about 38%;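 note: extracellular domain of Rv3671c used as enzyme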
# Hits are given with their value; - = inactive; . = no result given; + = active, no number. Most compounds without a hit are left out; they make up all but 3% or so of the library.
SMILES,BioA inh,FBA Mtb inh,FadD28 binding,GDH-TPI counter,Rv3671c inh
COC(=O)/C(C#N)=C1/SC=C(C)N1c1ccccc1,-,-,-,-,-
CN(C)CC(=O)Nc1ccc2c(c1)[C@@H]1C[C@H](CC(=O)NCc3cccnc3)O[C@@H](CO)[C@@H]1O2,-,.,.,.,.
C=CCNc1oc(/C=C/c2ccccc2)nc1C#N,-,+,-,48,-
Oc1c(Br)cc(/C=N/NC(=S)NCc2ccco2)cc1Br,.,-,-,33,-
O=C(COc1ccccc1)Nc1cccc(-c2nn[nH]n2)c1,-,-,-,-,-
O=c1[nH]c(=S)n(Cc2ccco2)c(O)c1C=NCc1cccs1,-,-,-,34,-
CC(/C=N/NC(=O)c1nnn(-c2nonc2N)c1C(C)C)=C\c1ccccc1,-,-,-,33,-
COc1ccc(N(C(=O)c2snc(C(N)=O)c2N)C(C(=O)NC2CCCCC2)c2ccc(F)cc2)c(OC)c1 (stereo unspecified),-,-,-,-,-
CC1CCCN(CCCNC(=O)c2coc3nc4ccccc4nc23)C1 (stereo unspecified),-,155,-,-,-
O=C(Nc1ccccc1)[C@@H]1[C@@H](CO)[C@@H]2Cn3c(cccc3=O)[C@H]1N2Cc1ccncc1,-,.,.,.,.
CN(Cc1cnc2nc(N)nc(N)c2n1)c1ccc(C(=O)NC(CCC(=O)O)C(=O)O)cc1 (stereo unspecified),.,74,-,-,.
O=C(Cc1ccccc1[N+](=O)[O-])Nc1ccc2c(c1)OCO2,-,-,-,-,-
COc1ccccc1NC(=O)c1cc2ccccc2o/c1=N\O,-,-,-,-,-
COc1ccc(NC(=O)Nc2ccc3c(c2)[C@@H]2C[C@@H](CC(=O)N4CCOCC4)O[C@@H](CO)[C@@H]2O3)cc1,-,.,.,.,.
COc1cccc2cc(C(=O)NCC3CCCO3)c(=O)oc12 (stereo unspecified),-,-,-,-,-
COc1ccc(OC)c(C=NNC(=O)NN=Cc2cc(OC)ccc2OC)c1,-,-,-,-,.
CC(C)C(=O)Nc1nc2cc3c(cc2s1)OCCO3,.,-,-,-,-
CCOC(=O)c1ccc(-c2ccc(/C=N/NC(=O)Cc3nnc(N)s3)o2)cc1,.,-,-,40,-
CCOC(=O)C1CCN(C2=C(NS(=O)(=O)c3ccc(Cl)cc3)C(=O)c3ccccc3C2=O)CC1,.,129,-,-,-
CN(C)c1c2ccccc2nc2c(F)c(F)c(F)c(F)c12,.,117.0,-,-,-
Cc1cc(=O)oc2cc(NC(=O)CCCC(=O)O)ccc12,.,+,-,-,-
COc1cc2sc3ccc(C#CC4(O)CCCCC4)cc3c(=O)c2cc1OC,-,-,-,-,-
O=C(NNc1nc2ccccc2s1)c1ccccc1F,-,-,-,-,-
CC(=O)Cc1nsc(NC(=O)c2ccc(-c3ccc(Cl)cc3Cl)o2)n1,-,-,-,-,-
COCCNC(=O)C[C@@H]1C[C@H]2c3cc(NC(=O)NC4CCCCC4)ccc3O[C@H]2[C@@H](CO)O1,-,.,.,.,.
SMILES,BioA inh,FBA Mtb inh,FadD28 binding,GDH-TPI counter,Rv3671c inh
Cc1ccccc1-c1cnc2c(c1)C(=O)N([C@@H](C)CO)C[C@@H](C)[C@H](CN(C)Cc1cncnc1)O2,-,.,.,.,.
CCc1nc(-c2ccc(C)nc2OC)no1,-,-,-,-,-
C[C@@H]1CN([C@@H](C)CO)C(=O)c2cccc(NS(=O)(=O)c3ccc(Cl)cc3)c2O[C@@H]1CN(C)C(=O)Nc1ccc(F)cc1,-,.,.,.,.
Cc1ccc(NC(=O)/C=C/c2ccco2)nc1,.,-,-,32,-
CCCNC(=O)N1C[C@H](O)COC[C@H]2O[C@@H](CC(=O)N3CCN(C)CC3)CC[C@@H]21,-,.,.,.,.
Cc1ccsc1/C=C(\CC(=O)O)c1nc2ccccc2o1,-,-,-,43.6,-
Fc1ccc(-c2cn3ccccc3n2)cc1,-,-,-,-,-
O=C(Nc1nc2ccc(S(=O)(=O)N3CCCCC3)cc2s1)c1cccnc1,-,-,-,40.1,-
COc1cc(OC)cc(-c2c(C#Cc3ccsc3)c3cc(-c4ccc5[nH]ccc5c4)ccc3n2C)c1,-,-,-,44,-
Cn1cccc1/C=N/NC(=O)c1ccc[n+]([O-])c1,.,-,-,-,-
Cc1noc(C)c1NC(=O)N(C)C[C@H]1OCCCC[C@@H](C)Oc2ccc(NC(=O)c3ccccc3)cc2C(=O)N([C@@H](C)CO)C[C@@H]1C,-,.,.,.,.
O=S(=O)(Nc1ncccn1)c1ccc(Nc2ncnc3ccccc23)cc1,-,-,-,49,-
C#CCOCCOCCOCCNc1nc(N2CCN(C(=O)CCCCCCCCCCNC(=O)[C@@H](CCSC)n3cc(CCO)nn3)CC2)nc(N2CCN(C(=O)CCCCCCCCCCNC(=O)[C@H]([C@@H](C)CC)n3cc(CCCCN=C(N)N)nn3)CC2)n1,-,-,11,-,-
CC(C)NC(=O)N(C)C[C@@H]1Oc2cc(C#Cc3ccc(F)cc3)ccc2S(=O)(=O)N([C@H](C)CO)C[C@H]1C,-,.,.,.,.
O=C(O)c1cccc(-c2ccc(/C=N/NC(=O)c3cccnc3)o2)c1,-,-,-,57,-
Cn1c(/C=C/c2ccc(Cl)cc2)nc2ccccc2c1=O,-,-,-,37,-
Nc1nnc(CC(=O)N/N=C/c2ccc(-c3cccc(C(=O)O)c3)o2)s1,-,-,-,46,-
CC1=CC2=NC(=O)CC(C)(C(=O)N(CC(=O)NC(C)(C)C)C3CCCC3)N2C=C1 (stereo unspecified),-,-,-,-,-
C[C@H]1CN([C@@H](C)CO)S(=O)(=O)c2ccc(/C=C/c3ccccc3)cc2O[C@@H]1CN(C)C(=O)CN1CCOCC1,-,.,.,.,.
Cc1ccc(/C=C/C(=O)C2C(=O)c3ccccc3C2=O)cc1,.,-,11,-,-
Cc1noc(C)c1NC(=O)N(C)C[C@@H]1OCCCC[C@H](C)Oc2ccc(NS(=O)(=O)c3ccccc3)cc2C(=O)N([C@H](C)CO)C[C@@H]1C,-,.,.,.,.
O=C1CSC(=S)N1/N=C/c1ccc(O)c(O)c1O,-,-,9.4,-,-
Cc1cccn2c(=O)c3cc(C(=O)NCCc4ccccc4)c(=N)n(CC4CCCO4)c3nc12 (stereo unspecified),.,119,-,-,-
CNC(=O)C1CC(=O)N/C(=N/N=C(\C)c2cccs2)S1 (stereo unspecified),-,-,-,37,-
CC1=NN(c2ccccc2)C(=O)/C1=C/c1c(O)n(-c2ccc(F)cc2)[nH]c1=O,-,-,19,-,-
CCC(=O)N1C[C@H](C)[C@H](OC)CN(C)C(=O)c2ccc(NC(=O)CC(F)(F)F)cc2OC[C@@H]1C,-,.,.,.,.
COc1ccc2cc3c(N)nn(C(=O)c4ccc(F)cc4)c3nc2c1,.,-,-,41,-
C[C@@H]1CN([C@@H](C)CO)C(=O)Cc2cc(NC(=O)CCN3CCOCC3)ccc2O[C@@H]1CN(C)C,-,.,.,.,.
Cc1csc(NC(=O)/C=C/c2ccco2)n1,-,-,-,33,-
Cc1nc(NC(=O)/C=C/c2ccccc2)sc1C(=O)N(C)C,-,-,-,-,-
